An excerpt weighted towards active compounds, which were near 1.5% of everything screened.
uPA surface inh – blocks generation of uPA at the cell surface; cell surface uPA generation assay, qHTS; Potency, µM (doses to about 38.3 µM), inactives show at the highest dose activity change, negative = inhibition, actives largely listed as inhibitors; 330,000 tested, 0.31% active; active = well fitted inhibition curve with a large enough effect; inconclusive = small, poorly fitted or top-dose-only effect; inactive = no such curve, though single readings can be large or run the other way; tested in mouse RAW 264.7 cells; note: potency is the fitted concentration of half-maximal effect; % is set by controls: 0 for no effect and ±100 for the full control effect; nearly all actives have a fitted effect of over 55% in size
Integrin act MD – activates integrin-mediated alleviation for muscular dystrophy | 350,000 tested, 0.064% active | alpha7betagal myoblasts, beta-gal FDG fluorescence, 48 h | Potency, µM (series often up to 38.3 µM), for the others: at the top dose activation, hits mostly activators | AID 624291;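 note: potency is the fitted concentration of half-maximal effect; 100% = response of the positive control SU9516; nearly all actives have a fitted effect of over 60% in size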
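Alpha7betagal+/- myoblasts (passage 13) were plated 16-24 hr, then exposed to compounds (1:260 dilution of DMSO stock) for 48 hours at 37C. After MPER lysis, β-galactosidase reporter activity was read as FDG fluorescence (ex 480/em 540) after 30 minutes.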
12-LOX inh – blocks human arachidonate 12S-lipoxygenase; purified 12hLO, xylenol orange hydroperoxide absorbance; Potency, µM (titrated, usually from 108 µM), inactives show top-dose activity change, negative = inhibition, most hits filed as inhibitors; 580,000 tested, 1.1% active; AID 1671190; note: potency is the fitted concentration of half-maximal effect; % is set by controls: 0 for no effect and ±100 for the full control effect
Target sequence (P18054 whole entry, looked up): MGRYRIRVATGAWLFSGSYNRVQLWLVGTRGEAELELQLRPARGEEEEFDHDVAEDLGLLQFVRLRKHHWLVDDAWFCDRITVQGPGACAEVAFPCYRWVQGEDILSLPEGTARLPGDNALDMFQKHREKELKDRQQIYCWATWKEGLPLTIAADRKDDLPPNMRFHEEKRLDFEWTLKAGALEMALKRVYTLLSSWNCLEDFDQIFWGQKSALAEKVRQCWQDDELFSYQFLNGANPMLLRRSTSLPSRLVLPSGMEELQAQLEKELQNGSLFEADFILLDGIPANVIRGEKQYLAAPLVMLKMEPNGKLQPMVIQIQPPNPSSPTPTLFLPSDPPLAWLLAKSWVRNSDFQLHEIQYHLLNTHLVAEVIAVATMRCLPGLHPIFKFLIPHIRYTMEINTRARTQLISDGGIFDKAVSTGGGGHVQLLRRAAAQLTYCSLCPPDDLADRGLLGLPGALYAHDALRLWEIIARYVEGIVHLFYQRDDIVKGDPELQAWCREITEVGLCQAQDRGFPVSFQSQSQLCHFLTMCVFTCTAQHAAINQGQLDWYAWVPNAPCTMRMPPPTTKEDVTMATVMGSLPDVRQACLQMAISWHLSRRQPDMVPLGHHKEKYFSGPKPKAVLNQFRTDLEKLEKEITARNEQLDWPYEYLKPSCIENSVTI
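Hydroperoxide product was detected by ferrous iron/xylenol orange as the 573 to 405 nm absorbance ratio. Arachidonic acid at 40 uM (final) was turned over for 30 min at room temperature by 150 nM human 12hLO, pH 7.0 Hepes buffer, after 15 min compound preincubation.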
IL2 activator – activators of IL-2 | activation, % (series mostly up to about 46 µM) | IL-2 activation reporter assay, cell-based qHTS; stimulated with anti-CD3/CD4/CD28 beads; in transgenic mouse T cells | 360,000 tested, 0.065% active; in the data active = activation above about 50%; inconclusive = mostly about 30% to 49%; note: 0% is about no effect
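Quantitative HTS in unstimulated transgenic mouse T cells, with memory T cells as non-tolerant control and PMA/ionomycin as tolerance-bypass control. Compound pretreatment lasted 60 minutes before 18 h bead stimulation; EGFP/DsRed fluorescence read.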
Nrf2 activator – activates Nrf2 signaling | AREc32 ARE-luciferase reporter (MCF7-derived line), luminescence, 24 h | Potency, µM (doses to about 46.1 µM), without a hit: at the highest dose activation, hits mostly activators | 410,000 tested, 0.31% active | AID 624171; note: potency is the fitted concentration of half-maximal effect; % of control where 0% means no effect; nearly all actives have a fitted effect of over 65% in size
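ARE activation measured as luciferase luminescence (Steady-Glo, 30 min RT) in AREc32_Fluc cells after 24 hr compound exposure at 37 deg C, 5% CO2; cells seeded overnight at 1000/well in OPTI-MEM, 5% FBS.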
* hit, by the source's call; ? = inconclusive; . = no result given; ! = repeats disagree; [ ] = dose if it differs, or a comment. Unless noted, calls come from the whole dose curve; as a rule, active = well fitted curve in the direction sought with a large enough effect; inconclusive = small, poorly fitted or top-dose-only effect, or another doubt; inactive = no such curve, though single readings can be large; an effect the other way counts as inactive or inconclusive.

SMILES | uPA surface inh | Integrin act MD | 12-LOX inh | IL2 activator | Nrf2 activator
CC(=O)Nc1cc2oc3ccccc3c2cc1[N+](=O)[O-] | -7% | 18% | 5% | -1 | ?
F[C@@H]1CN(Cc2ccnc3ccccc23)C[C@@H]1OCc1nc2ncccc2[nH]1 | . | . | 59%[176 µM] | . | .
CC(C)(C)C(=O)N1CCN(c2ccc(F)cc2)CC1 | . | . | -7% | . | .
CN(C)CCCSc1nc(N2CCOCC2)c2c(c1C#N)CCCC2 | . | . | 0.5µM* | . | .
Cc1ccc(-c2cc(C(=O)OCC(=O)NC34CC5CC(CC(C5)C3)C4)c3ccccc3n2)o1 | . | . | 1.3µM* | . | .
N#C/C(=N\Nc1cc(Cl)cc(Cl)c1)c1nnc2n1CCCCC2 | 10% | ? | 16µM* | 0 | -1%
Cc1cc(C(=O)N2CC[C@@H]3CN(S(C)(=O)=O)[C@@H]3C2)c(C)o1 | . | . | 20% | . | .
Cc1ccc(C)c(S(=O)(=O)N2CCCCC2c2noc(COCC3CC3)n2)c1 (configuration not stated) | . | . | 26% | . | .
CCN(C(=S)Nc1ccc(Oc2ccccc2)cc1)c1ccccc1 | 2% | -3% | 50µM* | 0 | 0%
CCN(CC)c1ccc(NC(=O)CCCOc2cccc(C)c2)cc1 | 1% | -2% | 40µM* | -1 | 4%
CCOc1ccccc1NC(=O)c1cccc2c1C(=O)N(C1CCCCC1)C2 | 4% | 3.2µM* | 54% | -3 | 0%
Cc1ccc(N2C(=O)CC(N3CCN(c4ccc(F)cc4)CC3)C2=O)c(C)c1 (configuration not stated) | -2% | 13% | 17% | 2 | 1%
Cc1csc(NC(=O)/C=C/c2ccco2)n1 | -4% | -8% | -11% | 0 | 1.8µM*
CC(C)C(=O)NC(=S)Nc1ccccc1N1CCN(C(=O)c2ccc(Cl)cc2)CC1 | -1% | -18% | 45µM* | 0 | 0%
CC1CCc2c(nc3ccc4ccccc4c3c2-c2cccc(O)c2)C1 (configuration not stated) | . | . | 4.5µM* | . | .
CC1CCN(c2ccccc2NC(=S)NC(=O)C(C)(C)C)CC1 | 4% | 22% | 40µM* | -1 | 5%
O=C(/C=C/c1ccco1)Oc1ccc(Sc2ccc(OC(=O)/C=C/c3ccco3)cc2)cc1 | . | . | 11µM* | . | .
Cc1ccccc1-c1nccc(NCCN2CCOCC2)n1 | . | . | 40µM* | . | .
CN(C)S(=O)(=O)N(CC(=O)NC1CCCC1)c1ccccc1 | . | . | -2% | . | .
COCCNc1ncnc2c1cnn2-c1ccc(Cl)cc1 | -4% | 26% | 14µM* | 0 | 0%
Brc1ccccc1-c1nc(-c2ccccn2)no1 | . | . | 14µM* | . | .
CCOC(=O)c1c(NC(=O)C2COc3ccccc3O2)sc2c1CCN(Cc1ccccc1)C2 (configuration not stated) | 10% | -15% | ? | -2 | 0%
COc1ccc(CNC(=S)NC(C)CCc2ccccc2)cc1 (configuration not stated) | 3% | 0% | 40µM* | -2 | -1%
CCOC(=O)C1=C(C)N(CC)C(=S)NC1c1ccc(Cl)cc1 (configuration not stated) | 2% | -22% | ? | 0 | 0%
Cc1ccc(-c2cc(C(=O)N3CC(C)CC(C)C3)c3ccccc3n2)o1 (configuration not stated) | -4% | -25% | 35µM* | 0 | 6%
SMILES | uPA surface inh | Integrin act MD | 12-LOX inh | IL2 activator | Nrf2 activator
CCn1nccc1C(=O)N1CCC2(CCC2OC)CC1 (configuration not stated) | . | . | 64% | . | .
COc1ccccc1CNC(=O)c1cccc2c1C(=O)N(C1CCCCC1)C2 | . | . | 3% | . | .
Cc1ccc(C(=O)NNC(=S)NC(=O)c2ccc(Cl)cc2)cc1 | . | -14% | ? | -3 | -1%
CN1CCN(S(=O)(=O)c2ccc(NC(=S)NC(=O)c3ccc(Cl)cc3)cc2)CC1 | -3% | -8% | ? | 1 | 6%
CCCCNC(=O)c1cnc(Cc2c[nH]c3ccccc23)c(I)c1 | . | . | 40µM* | . | .
COC(=O)c1cccc(NC(=S)N[C@@H]2C=C[C@@H](c3c(C)nn(-c4ccc(C(C)C)cc4)c3C)C2)c1 | . | . | 45µM* | . | .
N#Cc1ccc(/C=N/Nc2ccc(F)cc2)cc1 | . | . | 16µM* | . | .
CCOc1ccc(CNC(=S)N/N=C/c2ccc(OC)c(OC)c2)cc1 | -9% | -35% | 14µM* | 0 | 1%
CC(C)(C)/C(O)=C/c1nc2cc(Cl)ccc2oc1=O | -14% | -50% | ? | -2 | 10µM*
C=CCOc1ccccc1C1C2=C(CC(C)(C)CC2=O)OC2=C1C(=O)CC(C)(C)C2 | . | . | 4% | . | .
Cc1ccc(-n2ncc3c(Nc4ccccc4)ncnc32)cc1 | . | . | -25% | . | .
Cc1cc(C(F)(F)F)n(CC(C)CNc2ncncn2)n1 (configuration not stated) | . | . | 59% | . | .
C=CCN(CC=C)C(=O)c1ccc(OC2CCN(S(=O)(=O)N(C)C)CC2)cc1 | . | 5µM* | 3% | -2 | 6%
COc1cc2c(cc1OC)-c1cc(NC3CCCCC3)nc(=O)n1CC2 | -5% | -18% | 25µM* | 0 | 3%
Cc1cc2c(cc1C)-c1ccccc1C2=O | . | . | 32% | . | .
CN(C)CC(CCCCC(CN(C)C)C(=O)c1ccccc1)C(=O)c1ccccc1 (configuration not stated) | 10µM* | -79% | -3% | -4 | 17%
Cc1c(C2c3nc[nH]c3CCN2Cc2ccc(CO)o2)oc2ccccc12 (configuration not stated) | . | . | 110% | . | .
Cc1cc(OCC(=O)c2ccc3c(c2)N(CC(=O)NCC2CC2)C(=O)CO3)ccc1Cl | . | . | -11% | . | .
Cc1ccc(/C(O)=C/c2nc3ccccc3oc2=O)cc1 | -8% | -30% | -18% | 0 | 13µM*
N#Cc1c(N)n[nH]c1CCCNC(=O)c1ccc(-c2ccccc2)cc1 | . | . | 19% | . | .
Cc1c(C(=O)N(Cc2nc3ccccc3c(=O)[nH]2)C(C)C)oc2ccc(Br)cc12 | . | . | 45µM* | . | .
O=C(O)c1ccc(-c2nc3ccccc3s2)o1 | -4% | -9% | -12% | 0 | -1%
COc1ccc(CNC(=S)NCc2ccc(OC)cc2)cc1 | 1% | -23% | ? | -1 | 0%[9.22 µM]
Cc1ccc(NC(=O)Cn2c(-c3ccccc3)nc(C)cc2=O)c(C)c1 | . | . | -2% | . | .
CCCCN(CCCC)CCNC(=O)c1cn(C)c2ccc(S(=O)(=O)N(C)C3CCCCC3)cc2c1=O | -10% | 10µM* | 0% | -1 | -1%
SMILES | uPA surface inh | Integrin act MD | 12-LOX inh | IL2 activator | Nrf2 activator
CCCOc1cccc(C2C(C(=O)c3ccco3)=C(O)C(=O)N2c2nnc(C)s2)c1 (configuration not stated) | 0% | ? | 7.9µM* | -2 | -1%
Cc1ccc(-n2c(O)c(C=Nc3ccccc3-c3n[nH]c(=S)[nH]c3=O)c3ccccc3c2=O)c(C)c1 | 2% | -4% | 16µM* | -3 | 0%[9.22 µM]
O=S(=O)(/C=C/c1ccccc1)Oc1ccccc1 | . | -49% | 24% | -2 | 13µM*
COc1cccc(C2OCC(C)(C)n3c(-c4ccccc4)c4c(=O)n(C)c(=O)n(C)c4c32)c1O (configuration not stated) | . | . | 11µM* | . | .
CC(NC(=O)NC1CCCCC1)C(c1cccs1)N1CCN(c2ccccc2)CC1 (configuration not stated) | 10µM* | -13% | 8% | -3 | 0%
Cc1noc(C2CC3(CCN(C(=O)Cc4c[nH]c5ccccc45)CC3)CN2C)n1 (configuration not stated) | . | . | 28% | . | .
COc1ccc(C2CC(=O)N3CN(c4ccccc4F)CSC3=C2C#N)cc1OC (configuration not stated) | 7% | 21% | ? | 4 | -1%
N#CC1=C(S)N(c2ccc(F)cc2)C(c2ccco2)NC1=O (configuration not stated) | -2% | -12% | 45µM* | 0 | 0%
O=C(CSc1nc(=O)n2cc(Cl)ccc2n1)Nc1ccc2c(c1)OCCO2 | -9% | -28% | ? | -1 | 2%

Assay outcomes as filed in PubChem BioAssay.
